Test [1] concerns the target 5'-AMP-activated protein kinase catalytic subunit alpha-2 (Homo sapiens) (UniProt P54646). The settings on record: at 1 µM.
Test [2] concerns the target T1, NUAK family SNF1-like kinase 1 (Homo sapiens) (UniProt O60285).
T1 sequence (whole entry): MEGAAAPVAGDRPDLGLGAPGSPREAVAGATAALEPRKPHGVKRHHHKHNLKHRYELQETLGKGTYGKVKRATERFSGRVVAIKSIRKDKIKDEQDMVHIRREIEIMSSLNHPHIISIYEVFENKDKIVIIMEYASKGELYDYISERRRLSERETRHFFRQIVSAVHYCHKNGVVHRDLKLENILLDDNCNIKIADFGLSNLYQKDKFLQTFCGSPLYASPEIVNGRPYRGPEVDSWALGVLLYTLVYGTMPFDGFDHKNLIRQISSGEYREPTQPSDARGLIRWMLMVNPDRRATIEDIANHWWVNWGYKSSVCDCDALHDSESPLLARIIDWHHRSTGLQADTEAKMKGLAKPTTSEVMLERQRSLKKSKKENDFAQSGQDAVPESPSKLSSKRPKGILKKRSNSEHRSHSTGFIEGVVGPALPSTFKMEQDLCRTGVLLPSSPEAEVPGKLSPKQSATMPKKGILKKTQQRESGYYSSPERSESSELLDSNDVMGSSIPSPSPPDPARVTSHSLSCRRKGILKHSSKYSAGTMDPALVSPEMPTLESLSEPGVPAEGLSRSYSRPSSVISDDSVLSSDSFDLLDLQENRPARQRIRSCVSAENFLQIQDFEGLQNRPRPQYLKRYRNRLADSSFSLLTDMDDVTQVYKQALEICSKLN
The following applies: at 0.1 µM.

Test [3] deals with T1, NUAK family SNF1-like kinase 1 (Homo sapiens). The following applies: at 1 µM.
For test [4], the target named is T2, Serine/threonine-protein kinase BRSK1 (Homo sapiens) (UniProt Q8TDC3).
T2 sequence (whole entry): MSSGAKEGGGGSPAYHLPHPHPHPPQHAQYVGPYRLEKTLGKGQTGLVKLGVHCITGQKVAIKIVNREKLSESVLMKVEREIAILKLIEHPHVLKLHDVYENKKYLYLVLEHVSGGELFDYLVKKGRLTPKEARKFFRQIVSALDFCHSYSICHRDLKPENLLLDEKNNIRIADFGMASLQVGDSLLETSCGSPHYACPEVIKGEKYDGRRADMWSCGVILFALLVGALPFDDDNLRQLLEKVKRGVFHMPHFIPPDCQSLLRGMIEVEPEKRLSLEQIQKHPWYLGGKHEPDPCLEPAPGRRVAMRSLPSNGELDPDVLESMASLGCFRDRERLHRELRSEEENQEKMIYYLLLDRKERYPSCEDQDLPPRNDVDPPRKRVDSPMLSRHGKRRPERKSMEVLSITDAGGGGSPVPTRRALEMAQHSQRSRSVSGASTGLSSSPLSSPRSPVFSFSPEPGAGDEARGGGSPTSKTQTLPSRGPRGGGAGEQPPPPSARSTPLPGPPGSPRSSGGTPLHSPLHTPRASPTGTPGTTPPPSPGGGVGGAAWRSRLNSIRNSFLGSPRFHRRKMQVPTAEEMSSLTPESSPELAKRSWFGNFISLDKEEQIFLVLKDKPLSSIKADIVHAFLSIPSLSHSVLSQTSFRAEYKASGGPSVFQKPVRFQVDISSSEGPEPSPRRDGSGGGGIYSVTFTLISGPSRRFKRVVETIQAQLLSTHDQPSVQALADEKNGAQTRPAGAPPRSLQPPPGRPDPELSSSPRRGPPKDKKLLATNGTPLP
The settings on record: at 0.1 µM.

Test [5] has as its target T2, Serine/threonine-protein kinase BRSK1 (Homo sapiens). The settings on record: at 1 µM.
The target of test [6] is T3, Serine/threonine-protein kinase BRSK2 (Homo sapiens) (UniProt Q8IWQ3).
T3 sequence (whole entry): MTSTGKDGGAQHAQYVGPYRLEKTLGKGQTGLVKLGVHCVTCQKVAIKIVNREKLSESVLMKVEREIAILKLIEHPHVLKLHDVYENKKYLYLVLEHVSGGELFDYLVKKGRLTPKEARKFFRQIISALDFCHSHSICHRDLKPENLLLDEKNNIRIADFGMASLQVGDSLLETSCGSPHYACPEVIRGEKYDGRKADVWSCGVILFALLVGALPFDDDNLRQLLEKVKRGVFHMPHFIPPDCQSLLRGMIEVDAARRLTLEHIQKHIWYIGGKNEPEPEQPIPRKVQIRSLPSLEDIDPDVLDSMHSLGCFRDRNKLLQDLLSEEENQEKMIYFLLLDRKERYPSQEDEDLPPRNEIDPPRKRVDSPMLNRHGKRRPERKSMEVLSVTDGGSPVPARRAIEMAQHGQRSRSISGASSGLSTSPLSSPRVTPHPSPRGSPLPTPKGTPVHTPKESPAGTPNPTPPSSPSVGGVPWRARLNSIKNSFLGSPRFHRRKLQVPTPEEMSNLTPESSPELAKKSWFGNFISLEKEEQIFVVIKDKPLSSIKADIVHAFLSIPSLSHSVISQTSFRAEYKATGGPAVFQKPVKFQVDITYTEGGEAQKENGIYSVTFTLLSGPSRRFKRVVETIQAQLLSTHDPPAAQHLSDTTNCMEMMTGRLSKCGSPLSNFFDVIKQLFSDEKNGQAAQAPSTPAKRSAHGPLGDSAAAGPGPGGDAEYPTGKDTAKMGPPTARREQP
The settings on record: at 0.1 µM.

Test [7] concerns the target T3, Serine/threonine-protein kinase BRSK2 (Homo sapiens). The settings on record: at 1 µM.
For test [8], the target named is Calcium/calmodulin-dependent protein kinase type 1D (Homo sapiens) (UniProt Q8IU85). The settings on record: at 0.1 µM.
Sequence of Calcium/calmodulin-dependent protein kinase type 1D (Homo sapiens) (Q8IU85 whole entry, looked up): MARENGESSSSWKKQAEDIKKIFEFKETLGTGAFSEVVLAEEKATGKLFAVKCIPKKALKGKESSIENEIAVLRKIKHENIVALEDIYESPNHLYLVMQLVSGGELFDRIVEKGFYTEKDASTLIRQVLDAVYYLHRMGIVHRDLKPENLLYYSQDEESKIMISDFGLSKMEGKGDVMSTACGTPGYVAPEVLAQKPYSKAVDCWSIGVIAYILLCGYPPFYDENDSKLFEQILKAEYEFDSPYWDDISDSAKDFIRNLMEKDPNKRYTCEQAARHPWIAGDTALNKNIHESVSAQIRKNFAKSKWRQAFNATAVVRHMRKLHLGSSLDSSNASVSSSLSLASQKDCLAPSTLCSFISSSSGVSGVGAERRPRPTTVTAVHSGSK
Test [9] has the same target. The settings on record: at 1 µM.
Test [10] has as its target Calcium/calmodulin-dependent protein kinase type II subunit alpha (Homo sapiens) (UniProt Q9UQM7). The settings on record: at 0.1 µM.
Test [11] shares this target. The following applies: at 1 µM.
Test [12] has as its target Calcium/calmodulin-dependent protein kinase type II subunit delta (Homo sapiens) (UniProt Q13557). The following applies: at 0.1 µM.
Test [13] shares this target. The settings on record: at 1 µM.
Test [14] addresses T4, Calcium/calmodulin-dependent protein kinase type IV (Homo sapiens) (UniProt Q16566).
T4 sequence (whole entry): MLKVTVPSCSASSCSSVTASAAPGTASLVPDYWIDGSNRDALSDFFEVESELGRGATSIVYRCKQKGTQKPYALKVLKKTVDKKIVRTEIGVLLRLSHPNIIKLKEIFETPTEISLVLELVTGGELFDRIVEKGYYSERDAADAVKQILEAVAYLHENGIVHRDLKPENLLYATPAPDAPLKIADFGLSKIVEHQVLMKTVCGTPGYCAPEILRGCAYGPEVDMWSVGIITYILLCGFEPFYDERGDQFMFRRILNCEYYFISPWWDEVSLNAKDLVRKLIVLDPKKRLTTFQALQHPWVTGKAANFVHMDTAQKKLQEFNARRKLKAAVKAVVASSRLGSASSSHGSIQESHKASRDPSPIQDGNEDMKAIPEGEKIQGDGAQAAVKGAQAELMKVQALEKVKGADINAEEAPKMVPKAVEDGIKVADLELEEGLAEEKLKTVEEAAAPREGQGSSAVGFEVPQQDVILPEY
The settings on record: at 0.1 µM.

The target in test [15] is T4, Calcium/calmodulin-dependent protein kinase type IV (Homo sapiens). The settings on record: at 1 µM.
In test [16] the target is T5, Serine/threonine-protein kinase Chk1 (Homo sapiens) (UniProt O14757).
T5 sequence (whole entry): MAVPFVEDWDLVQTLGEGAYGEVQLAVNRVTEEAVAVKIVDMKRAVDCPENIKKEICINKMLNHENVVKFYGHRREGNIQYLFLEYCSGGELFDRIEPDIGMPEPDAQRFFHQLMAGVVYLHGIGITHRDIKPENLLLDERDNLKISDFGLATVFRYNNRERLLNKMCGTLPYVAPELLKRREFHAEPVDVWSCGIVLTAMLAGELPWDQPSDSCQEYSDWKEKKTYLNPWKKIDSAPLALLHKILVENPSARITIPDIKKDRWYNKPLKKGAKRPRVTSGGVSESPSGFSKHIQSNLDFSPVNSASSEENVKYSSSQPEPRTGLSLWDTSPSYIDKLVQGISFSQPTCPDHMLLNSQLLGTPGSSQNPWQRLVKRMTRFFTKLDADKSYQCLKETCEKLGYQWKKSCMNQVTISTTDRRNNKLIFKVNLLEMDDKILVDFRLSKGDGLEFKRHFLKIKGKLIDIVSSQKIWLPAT
The following applies: at 0.1 µM.

Test [17] deals with T5, Serine/threonine-protein kinase Chk1 (Homo sapiens). The following applies: at 1 µM.
For test [18], the target named is Serine/threonine-protein kinase Chk2 (Homo sapiens) (UniProt O96017). The following applies: at 0.1 µM.
Sequence of Serine/threonine-protein kinase Chk2 (Homo sapiens) (O96017 whole entry): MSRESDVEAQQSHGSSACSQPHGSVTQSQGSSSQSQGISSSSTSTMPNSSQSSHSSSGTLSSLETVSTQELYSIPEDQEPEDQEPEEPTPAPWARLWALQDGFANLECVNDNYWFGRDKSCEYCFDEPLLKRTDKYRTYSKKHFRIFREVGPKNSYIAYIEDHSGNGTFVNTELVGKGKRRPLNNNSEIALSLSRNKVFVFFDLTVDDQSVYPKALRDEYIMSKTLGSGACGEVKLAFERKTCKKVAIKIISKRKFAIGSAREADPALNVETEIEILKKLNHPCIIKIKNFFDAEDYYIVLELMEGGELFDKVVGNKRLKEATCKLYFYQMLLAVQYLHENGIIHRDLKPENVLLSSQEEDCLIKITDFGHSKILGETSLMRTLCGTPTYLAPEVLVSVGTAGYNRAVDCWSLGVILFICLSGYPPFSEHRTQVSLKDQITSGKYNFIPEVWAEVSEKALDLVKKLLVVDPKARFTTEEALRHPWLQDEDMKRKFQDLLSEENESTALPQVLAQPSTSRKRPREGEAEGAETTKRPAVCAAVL
For test [19] the target is unchanged. The following applies: at 1 µM.
In test [20] the target is Death-associated protein kinase 1 (Homo sapiens) (UniProt P53355). The settings on record: at 0.1 µM.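 Also: reported figure is the mean inhibition of DAPK1.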
Sequence of Death-associated protein kinase 1 (Homo sapiens) (P53355 whole entry, looked up): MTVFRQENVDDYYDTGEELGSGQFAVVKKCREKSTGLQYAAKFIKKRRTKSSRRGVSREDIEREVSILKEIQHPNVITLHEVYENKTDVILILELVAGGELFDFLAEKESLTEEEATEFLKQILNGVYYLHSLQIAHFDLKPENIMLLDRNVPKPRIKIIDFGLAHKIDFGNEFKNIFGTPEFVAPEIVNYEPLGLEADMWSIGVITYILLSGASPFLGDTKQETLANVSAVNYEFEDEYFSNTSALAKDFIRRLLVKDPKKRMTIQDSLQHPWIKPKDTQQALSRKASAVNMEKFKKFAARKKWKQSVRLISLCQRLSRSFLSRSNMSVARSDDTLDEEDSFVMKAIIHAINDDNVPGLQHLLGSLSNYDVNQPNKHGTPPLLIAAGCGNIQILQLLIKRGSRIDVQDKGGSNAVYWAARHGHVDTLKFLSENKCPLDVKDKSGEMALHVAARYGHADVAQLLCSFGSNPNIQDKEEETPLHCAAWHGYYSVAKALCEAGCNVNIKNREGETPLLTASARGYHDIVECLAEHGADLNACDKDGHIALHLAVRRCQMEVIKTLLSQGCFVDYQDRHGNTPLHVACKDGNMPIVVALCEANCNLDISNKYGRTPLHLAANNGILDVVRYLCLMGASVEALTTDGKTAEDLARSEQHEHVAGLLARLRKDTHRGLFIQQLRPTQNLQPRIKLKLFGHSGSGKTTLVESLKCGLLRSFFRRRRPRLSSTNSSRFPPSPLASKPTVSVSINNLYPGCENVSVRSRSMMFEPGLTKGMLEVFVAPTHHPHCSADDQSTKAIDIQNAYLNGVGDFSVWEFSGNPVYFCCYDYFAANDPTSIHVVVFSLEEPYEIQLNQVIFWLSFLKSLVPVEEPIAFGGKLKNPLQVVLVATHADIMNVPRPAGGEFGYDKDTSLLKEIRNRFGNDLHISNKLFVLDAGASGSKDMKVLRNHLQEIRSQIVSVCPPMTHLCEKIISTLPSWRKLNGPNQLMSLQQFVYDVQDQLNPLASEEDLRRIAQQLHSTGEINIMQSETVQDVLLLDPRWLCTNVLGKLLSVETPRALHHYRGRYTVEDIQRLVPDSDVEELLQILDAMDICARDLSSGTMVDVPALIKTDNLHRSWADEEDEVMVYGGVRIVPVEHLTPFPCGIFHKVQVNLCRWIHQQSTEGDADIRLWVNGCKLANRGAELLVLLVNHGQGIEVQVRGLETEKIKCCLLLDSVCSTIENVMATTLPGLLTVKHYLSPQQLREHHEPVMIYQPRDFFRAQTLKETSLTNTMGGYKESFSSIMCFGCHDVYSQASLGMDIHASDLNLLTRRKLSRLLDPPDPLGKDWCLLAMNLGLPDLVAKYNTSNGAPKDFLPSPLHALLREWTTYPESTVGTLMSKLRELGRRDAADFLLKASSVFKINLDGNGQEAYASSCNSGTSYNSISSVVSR

Sequence of Calcium/calmodulin-dependent protein kinase type II subunit delta (Homo sapiens) (Q13557 whole entry): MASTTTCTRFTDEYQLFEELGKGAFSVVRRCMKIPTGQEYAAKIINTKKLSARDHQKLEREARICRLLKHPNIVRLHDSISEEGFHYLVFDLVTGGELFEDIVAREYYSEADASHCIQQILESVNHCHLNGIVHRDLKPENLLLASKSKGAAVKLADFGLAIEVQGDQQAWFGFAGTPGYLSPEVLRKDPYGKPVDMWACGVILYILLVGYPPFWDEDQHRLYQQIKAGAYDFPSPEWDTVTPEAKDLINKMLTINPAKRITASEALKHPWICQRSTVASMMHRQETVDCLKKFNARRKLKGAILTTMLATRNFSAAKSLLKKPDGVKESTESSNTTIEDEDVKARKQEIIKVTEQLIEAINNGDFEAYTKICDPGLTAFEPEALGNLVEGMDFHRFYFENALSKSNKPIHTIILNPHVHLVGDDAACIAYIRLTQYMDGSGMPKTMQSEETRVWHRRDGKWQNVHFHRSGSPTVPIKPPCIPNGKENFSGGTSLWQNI
Sequence of Calcium/calmodulin-dependent protein kinase type II subunit alpha (Homo sapiens) (Q9UQM7 whole entry): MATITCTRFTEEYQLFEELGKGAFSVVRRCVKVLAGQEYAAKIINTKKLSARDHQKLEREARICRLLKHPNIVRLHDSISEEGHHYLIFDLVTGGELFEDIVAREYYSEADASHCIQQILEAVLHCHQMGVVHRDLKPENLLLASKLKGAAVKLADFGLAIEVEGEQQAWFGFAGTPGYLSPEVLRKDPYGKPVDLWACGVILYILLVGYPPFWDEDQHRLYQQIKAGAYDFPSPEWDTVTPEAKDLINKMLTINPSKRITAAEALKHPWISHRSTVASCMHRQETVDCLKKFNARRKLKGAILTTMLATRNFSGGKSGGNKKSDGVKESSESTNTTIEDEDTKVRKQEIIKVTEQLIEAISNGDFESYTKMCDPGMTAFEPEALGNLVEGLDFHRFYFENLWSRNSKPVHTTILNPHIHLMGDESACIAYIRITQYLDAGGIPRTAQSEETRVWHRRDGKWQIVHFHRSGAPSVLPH
Sequence of 5'-AMP-activated protein kinase catalytic subunit alpha-2 (Homo sapiens) (P54646 whole entry, looked up): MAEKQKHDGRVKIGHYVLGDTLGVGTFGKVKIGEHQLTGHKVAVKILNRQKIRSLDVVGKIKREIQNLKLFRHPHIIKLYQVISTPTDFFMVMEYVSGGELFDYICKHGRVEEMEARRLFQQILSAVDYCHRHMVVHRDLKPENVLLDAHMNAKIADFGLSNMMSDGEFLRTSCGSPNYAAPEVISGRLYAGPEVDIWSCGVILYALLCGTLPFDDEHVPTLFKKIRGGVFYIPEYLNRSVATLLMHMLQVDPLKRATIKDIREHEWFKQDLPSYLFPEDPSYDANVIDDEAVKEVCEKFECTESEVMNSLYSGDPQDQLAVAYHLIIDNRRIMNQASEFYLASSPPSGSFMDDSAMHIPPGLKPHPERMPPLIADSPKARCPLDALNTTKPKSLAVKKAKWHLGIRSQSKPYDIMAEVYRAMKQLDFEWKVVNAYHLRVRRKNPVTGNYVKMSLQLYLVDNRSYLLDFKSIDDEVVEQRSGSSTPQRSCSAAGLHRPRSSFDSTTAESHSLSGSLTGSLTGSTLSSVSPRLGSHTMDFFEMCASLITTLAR

For the compound `CCn1c(-c2nonc2N)nc2c(C#CC(C)(C)O)nc(OC[C@@H](N)c3ccccc3)cc21`, the inhibition came to 21.1% in [1]; 28% in [2]; 94.5% in [3]; 0.41% in test [4]; 4.9% in test [5]; 0.42% in [6]. Moreover, the inhibition is 5% in test [7]; 0.26% in test [8]; 2.9% in test [9]; -2.45% in test [10]; 0.34% in [11]; -0.01% in test [12]. In addition, the inhibition in test [13] is 1.5%; in [14] it was 2.61%; in test [15], 3.39%; in test [16], -5.33%; in [17], 7.52%; in [18] it was -5.8%. Moreover, the results for the inhibition in test [19] and in [20] were 1.05% and -8.66%, respectively.

In the case of `Cc1ccc(C(=O)NC2CCCCC2)cc1-c1ccc(C(=O)NCC2CC2)cc1`, the inhibition was 1.51% in test [1]; 2.83% in test [2]; 2.62% in [3]; 2.63% in test [4]; 0.64% in test [5]; 1.87% in test [6]. Further, the inhibition in test [7] is -1.13%; in test [8], 3.13%; in test [9], 2.73%; in test [10], 4.8%; in test [11] it was 4.57%; in test [12], 4.88%. Moreover, the inhibition amounted to 2.35% in [13]; 3.22% in [14]; 3.67% in test [15]; 6.06% in test [16]; 5.14% in test [17]; 1.33% in [18]. The figures for the inhibition in test [19] and in [20] were 1.29% and 3.76%, respectively.

In the case of `COc1ccc(-c2ccncc2)cc1C(N)=O`, the inhibition in [1] came to 4.51%; in test [2] it was 1.88%; in [3], 5.44%; in test [4] it was 3.31%; in [5], 4.66%; in test [6], 4.68%. Besides, the inhibition was 8.59% in test [7]; -0.75% in test [8]; 1.22% in test [9]; 1.71% in test [10]; 3.32% in test [11]; 3.92% in test [12]. Besides, the inhibition in test [13] is 8.26%; in test [14], -1.04%; in test [15], 0.03%; in test [16], 8.46%; in test [17] it was 10.1%; in test [18] it was 8.96%. Also, the inhibition in test [19] is 12.5%; in test [20], 14%.

For `Cn1cc(C=C2C(=O)Nc3cccnc32)c2ccccc21`, the inhibition in [1] was 8.64%; in test [2], 8.91%; in [3], 44.5%; in [4], 4.71%; in test [5], 12.3%; in [6], 6.03%. Also, the inhibition in test [7] stood at 12.3%; in test [8], 0.99%; in [9] it was 2.41%; in [10], 1.58%; in test [11] it was 3.18%; in test [12], 2.44%. In addition, the inhibition in test [13] was 6.23%; in [14], 0.47%; in test [15], -0.07%; in test [16], 0.66%; in test [17], 7.2%; in test [18] it was 2.65%. In addition, the inhibition in [19] worked out at 15.6%; in [20], 2.44%.

Consider `CCn1c(-c2nonc2N)nc2cnc(Oc3cccc(NC(=O)c4ccc(OCCN5CCOCC5)cc4)c3)cc21`, for which the inhibition in test [1] is 3.43%; in test [2] it was 5.2%; in [3], 26.9%; in test [4], 1.86%; in test [5] it was 0.26%; in test [6], 1.64%. Besides, the inhibition in test [7] is 2.71%; in [8], -0.02%; in test [9] it was 2.35%; in test [10], 1.46%; in test [11], 2.17%; in test [12], 1.77%. Besides, the inhibition is 4% in test [13]; 2.08% in test [14]; 2.49% in [15]; -8.33% in test [16]; 4.37% in test [17]; 3.15% in test [18]. The inhibition was 13.3% in test [19] and -1.49% in test [20].

`O=C1Nc2ccc(C(=O)c3ccco3)cc2C1=Cc1cc(Cl)c(O)c(Cl)c1`: the inhibition in test [1] came to 10.8%; in [2], 2.94%; in test [3], 10.8%; in test [4] it was 1.94%; in test [5], 8.43%; in [6], 3.02%. In addition, the inhibition is 13.1% in test [7]; -0.26% in test [8]; 0.48% in test [9]; 3.4% in test [10]; 8% in test [11]; 3.46% in [12]. Also, the inhibition in test [13] worked out at 11.4%; in test [14], 0.35%; in test [15], 0.09%; in [16] it was 1.54%; in test [17] it was 5.95%; in [18] it was 2.67%. The results for the inhibition in [19] and in test [20] were 12.5% and -0.53%, respectively.

These data come from ChEMBL document CHEMBL1961873, “Compounds: GSK PKIS; Assays: Nanosyn kinase panel” (2012).
